Only some compounds are listed: those with a hit (about 1.9% of all), similar ones and a draw of the others.
ATG4B inhibitor: inhibitors of human ATG4B cysteine protease; actives 0.51% (n = 340,000); Q9Y4P1; inhibition, % at 8.33 µM; ATG4B cleavage of LC3-PLA2, NBD-HPC fluorescence, 1 h; in the data active = inhibition above about 40%
Target sequence (Q9Y4P1 whole entry, looked up): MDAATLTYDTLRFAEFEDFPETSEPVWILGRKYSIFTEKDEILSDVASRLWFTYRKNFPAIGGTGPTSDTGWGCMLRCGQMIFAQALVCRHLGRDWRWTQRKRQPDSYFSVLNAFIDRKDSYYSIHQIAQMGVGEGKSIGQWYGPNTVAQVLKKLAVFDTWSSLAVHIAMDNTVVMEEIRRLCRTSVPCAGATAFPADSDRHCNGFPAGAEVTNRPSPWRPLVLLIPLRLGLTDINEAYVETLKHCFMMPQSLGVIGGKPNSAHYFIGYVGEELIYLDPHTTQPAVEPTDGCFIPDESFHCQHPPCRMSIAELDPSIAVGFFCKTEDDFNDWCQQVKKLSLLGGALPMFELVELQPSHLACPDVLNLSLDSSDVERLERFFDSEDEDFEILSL
H9c2 protect: modulators protecting cardiomyocytes from myocardial damage; actives 0.63% (n = 360,000); protection from H2O2 cell death, % at 20 µM; H9c2 cardiomyocytes, H2O2 injury protection, ATPLite, 2 h;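 active = compounds giving at least 50% protection of heart cells from peroxide-induced death in the single-dose screen, raw or plate-pattern-corrected value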;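 also: 0% = DMSO wells with peroxide and 100% = DMSO wells without peroxide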
PP1 inh: counter-screen for PP5 inhibitors: inhibitors of human PP1-alpha; inhibition, % at 6.7 µM; actives 0.9% (n = 320,000); purified PP1alpha, OMFP fluorescence;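 active = inhibition above the mean inhibition of all tested compounds plus 3 SD, computed separately for each screening campaign, cut at about 15% in these data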
PP5 inh: blocks human protein phosphatase 5 activity; purified PP5c, OMFP substrate fluorescence; actives 0.18% (n = 320,000); inhibition, % at 6.7 µM;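 active = inhibition above the campaign's mean inhibition across all tested compounds plus 3 SD, cut at about 9.5% in these data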;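 also: 0% = DMSO only and 100% = 100 µM cantharidin control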
PP1 inh confirm: human PP1 phosphatase inhibition, confirmation. actives 52% (n = 1,900). inhibition, % at 6.7 µM. shares compounds with PP1 inh. purified PP1alpha, OMFP substrate fluorescence. AID 2358;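 active = mean PP1 inhibition above a set limit taken from the earlier primary screen, cut at about 15% in these data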
PP5 counter: inhibits human PP5 phosphatase in PP1 counter-screen. shares compounds with PP1 inh. purified PP5c, OMFP fluorescence. inhibition, % at 6.7 µM. actives 4% (n = 1,900). AID 2360;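 active = mean PP5 inhibition over triplicate wells above about 9.5% taken from the earlier PP1 screen, limit read from the data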
* marks the source's active call; other numbers are inactive results.

Screening ClC(Cl)(Cl)c1nc(N/N=C/c2ccncc2)c2ccccc2n1 returned ATG4B inhibitor 1.0, H9c2 protect -17.6, PP1 inh 22.0*, PP5 inh 1.4, PP1 inh confirm 17.8* and PP5 counter -2.7.
For COc1ccc(C)cc1S(=O)(=O)N1CC(C)OC(C)C1 (centres undefined) the results were ATG4B inhibitor 9.9, H9c2 protect -5.8, PP1 inh -1.2 and PP5 inh -0.1.
Cc1ccc(/C=C/c2ccc3cccc(O)c3n2)s1 was read as ATG4B inhibitor 1.9, H9c2 protect 12.0, PP1 inh 19.8*, PP5 inh 2.6, PP1 inh confirm 15.5* and PP5 counter 2.0.
For Cc1ccc(-n2nc(C(=O)O)cc2-c2ccccc2)cc1 the results were ATG4B inhibitor -1.6, H9c2 protect -1.0, PP1 inh 33.1*, PP5 inh -1.0, PP1 inh confirm 30.7* and PP5 counter -4.3.
`O=C(NC1CCCCCC1)C1c2ccccc2C(=O)N1Cc1cccs1` (centres undefined) gave ATG4B inhibitor -6.5, H9c2 protect 4.0, PP1 inh 4.6 and PP5 inh 0.6.
Screening C#CCOCCOCCOCCNc1nc(N2CCN(C(=O)[C@H]([C@@H](C)CC)n3cc([C@@H](N)CC(C)C)nn3)CC2)nc(N2CCN(C(=O)[C@H](Cc3cc4ccccc4[nH]3)n3cc([C@@H](N)Cc4ccc(O)cc4)nn3)CC2)n1 returned ATG4B inhibitor -35.2, PP1 inh 25.2*, PP5 inh 6.8, PP1 inh confirm -14.7 and PP5 counter 6.4.
Screening CCNC(=O)C1(C)CCN(C(=O)c2ccccc2OC)C1 (centres undefined) returned H9c2 protect -0.4.
`CC(C)(C)C(=O)N1CCN(c2ccc([N+](=O)[O-])c(-n3nc(-c4ccccc4)c4ccccc4c3=O)c2)CC1` gave ATG4B inhibitor 15.8, H9c2 protect 3.9, PP1 inh 21.7*, PP5 inh 3.3, PP1 inh confirm 11.2 and PP5 counter 4.7.
For CCCCCCCCCCn1c2c(c(=N)c3c1CCC3)CCC2 the results were ATG4B inhibitor 19.3, H9c2 protect -20.9, PP1 inh 20.6*, PP5 inh 3.7, PP1 inh confirm 2.1 and PP5 counter -2.0.
C/C=C/c1ccc(OCC(=O)O)c(OC)c1 was read as ATG4B inhibitor 3.4, H9c2 protect 2.4, PP1 inh -1.1 and PP5 inh -1.1.
NC(=O)C1CCN(S(=O)(=O)c2cc3c4c(c2)CCN4C(=O)CC3)CC1 was read as ATG4B inhibitor -5.3, H9c2 protect -1.6, PP1 inh -2.9 and PP5 inh -0.9.
For CCC(C)(C)c1ccc(OCCCC[n+]2cccc(C)c2C)c(C(C)(C)CC)c1 the results were ATG4B inhibitor 18.6, H9c2 protect -15.1, PP1 inh 20.2*, PP5 inh 1.7, PP1 inh confirm -3.0 and PP5 counter 0.6.
Screening CCOc1ccc(OCCn2c(S(=O)(=O)O)nc3c(N)ncnc32)cc1 returned ATG4B inhibitor -0.9 and H9c2 protect -3.3.
For CCOC(=O)c1cnc(-n2nc(C)cc2C)nc1NNc1cc(-c2ccccc2)nc(C)n1 the results were PP1 inh -6.7 and PP5 inh 1.9.
NC(=O)COc1ccc(/C=N\NC(=O)c2ccc(-c3ccccc3)cc2)cc1 was read as ATG4B inhibitor 8.2, H9c2 protect 12.3, PP1 inh 1.9 and PP5 inh 1.0.
Screening CCCCN(C(=O)CSc1ncn[nH]1)c1c(N)n(Cc2ccccc2)c(=O)[nH]c1=O returned ATG4B inhibitor -52.5, H9c2 protect 2.3, PP1 inh -0.8 and PP5 inh 3.0.
For O=c1c(C=NCCCn2ccnc2)c(-c2ccccc2)[nH]n1-c1nc2ccccc2s1 the results were ATG4B inhibitor -37.1, H9c2 protect 6.4, PP1 inh 29.1*, PP5 inh 4.6, PP1 inh confirm 2.2 and PP5 counter -1.2.
Screening CCCOc1ccc(/C(O)=C2\C(=O)C(=O)N(c3ccccn3)C2c2ccccc2F)cc1C (centres undefined) returned ATG4B inhibitor -2.1, H9c2 protect 5.8, PP1 inh 23.6*, PP5 inh 0.7, PP1 inh confirm 26.3* and PP5 counter 0.2.
Cc1ccc(C(=O)Nc2nc(-c3ccccn3)cs2)o1 was read as ATG4B inhibitor 2.4, H9c2 protect 47.3, PP1 inh 23.4*, PP5 inh 0.3, PP1 inh confirm 12.9 and PP5 counter -1.7.
For O=C(O)c1cc(-c2ccc(Cl)cc2)n(-c2ccc(Cl)cc2)n1 the results were ATG4B inhibitor -2.0, H9c2 protect 0.3, PP1 inh 43.2*, PP5 inh -1.1, PP1 inh confirm 45.2* and PP5 counter -3.1.
CS(=O)(=O)c1nsc2nc(=O)c(/C=C3\C=Nc4ccccc43)c(N)n12 was read as ATG4B inhibitor 13.0, H9c2 protect 1.8, PP1 inh 2.1 and PP5 inh -0.4.
`CCCCCCCCCCCCCCCC[n+]1ccc(/C=N/O)cc1` gave ATG4B inhibitor 37.1, H9c2 protect -19.9, PP1 inh 53.8*, PP5 inh 7.9, PP1 inh confirm 32.2* and PP5 counter 14.9*.
For O=C1C2CCCN2c2ccc(S(=O)(=O)N3CCOCC3)cc2N1Cc1ccccc1F (centres undefined) the results were ATG4B inhibitor -11.2, H9c2 protect 12.8, PP1 inh 6.3 and PP5 inh 1.1.
For CCC(=O)N1N=C(c2c(-c3ccccc3)c3cc(Cl)ccc3[nH]c2=O)CC1c1ccco1 (centres undefined) the results were ATG4B inhibitor 3.8, H9c2 protect 21.5, PP1 inh 27.1*, PP5 inh -0.6, PP1 inh confirm 10.1 and PP5 counter -1.2.
`CC1(C)Cc2c(sc(NC(=O)c3ccc(S(=O)(=O)N4CCCCCC4)cc3)c2C#N)C(C)(C)N1` gave ATG4B inhibitor 2.6, H9c2 protect -1.0, PP1 inh 6.5 and PP5 inh 7.3.
For COc1cccc(CN(CC(=O)NC2CCCC2)C(=O)c2csnn2)c1 the results were ATG4B inhibitor 5.3, H9c2 protect 2.4, PP1 inh -2.8 and PP5 inh -0.4.
Screening CC1(C(=O)NS(=O)(=O)c2ccc(Cl)cc2)CCN1C(=O)c1ccccc1 (centres undefined) returned H9c2 protect 2.3.
Screening Cc1cc(C)nc(-n2nc(C)c3c(=O)[nH]c(C(F)(F)F)nc32)n1 returned ATG4B inhibitor -4.7, H9c2 protect -1.7, PP1 inh 19.1*, PP5 inh 2.4, PP1 inh confirm -5.7 and PP5 counter -5.6.
COc1ccc(CNc2nc(NCc3ccc(OC)cc3)c3[nH]cnc3n2)cc1 was read as ATG4B inhibitor 2.0, H9c2 protect 3.8, PP1 inh 17.9*, PP5 inh 3.4, PP1 inh confirm 5.6 and PP5 counter 11.2*.
`COc1cccc(NC(=O)COC(=O)c2c(NC(C)=O)sc(C)c2C)c1` gave ATG4B inhibitor -48.3, H9c2 protect 2.3, PP1 inh 18.4*, PP5 inh 1.1, PP1 inh confirm 20.8* and PP5 counter 3.4.
For CNC(=O)c1cc(-c2ccc(Cl)cc2)n(-c2ccccc2)n1 the results were ATG4B inhibitor -7.3, H9c2 protect -2.2, PP1 inh -1.8 and PP5 inh 2.9.

Assay outcomes: PubChem BioAssay, several laboratories
